Measurements taken from PubChem BioAssay (NCI).
Compounds without any hit were thinned out: in the full panel of roughly 83,000, 20% have a hit.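 Growth was measured after 48 h exposure to one concentration of compound in 96-well plates. Values under 10 count as active.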 Activity calls are given as the source filed them.

These compounds were tested on U251 CNS (assay: NCI-60 one-dose screen, 48 h (100 = growth as untreated, 0 = no growth, -100 = all killed)). Settings: 10 µM unless noted.
Description: Growth inhibition of the U251 human tumor cell line is measured as a screen for anti-cancer activity. Cells are grown in 96 well plates and exposed to the test compound for 48 hours. Compounds are tested at a single concentration, which is 10^-5 M for most compounds. The reported endpoint is percent growth (GI% or GIPRCNT), where numbers from 0 - 100% represent growth inhibition, and numbers from -100% - 0 represent cell death. For example, a value of 40 represents 60% growth inhibition. A value of 0 means no net growth occurred over the course of the experiment. A value of -40 indicates 40% of cells at the beginning of the experiment died by the end of the experiment. A value of -100 means all cells are dead at the end of the experiment.
NCI-60 Human Tumor Cell Lines Screen was performed using the standard one-dose NCI protocol, which is described in more detail at https://dtp.cancer.gov/discovery_development/nci-60/default.htm.
Compounds with GIPRCNT values below 10 were considered active. Activity score was based on GIPRCNT using the following formula: […]
Score is 0 for GIPRCNT values of 100 or above, 50 for GIPRCNT values of 0, and 100 for GIPRCNT values of -100.
In the case of `Nc1cccc(C(=O)Nc2ccc3c(O)c(N=Nc4ccc(N=Nc5ccc(S(=O)(=O)O)cc5)cc4)c(S(=O)(=O)O)cc3c2)c1`, the growth is reported as 109% (inactive). `COc1ccc2[nH]c(-c3ccccc3)c(C=C(C#N)C#N)c2c1` was tested, and the growth was 35.2% (inactive). For `Cc1cnc(-c2ccc(-c3ccc(NC(=O)Nc4c(F)cc(F)cc4F)cc3F)c3c2C(=O)NC3)[nH]1`, the growth was 8.19% (active). With `N#Cc1c(-c2ccc(F)cc2)nc(N=Nc2c(O)[nH]c3ccccc23)nc1N1CCOCC1` the growth was 27.4% (inactive). `COc1ccccc1N1CCN(CCCOc2ccc(C(=O)/C=C3/C(=O)Nc4ccccc43)cc2)CC1` was tested, and the growth was 64.1% (inactive). With `Oc1c(CCl)cc(Cl)cc1Cc1cc(Cl)cc(Cc2cc(Cl)cc(CCl)c2O)c1O` the growth was 31.7% (inactive). In the case of `CC(=O)OCC1OC(OC2C(COC(C)=O)OC(OCCC[S-])C(OC(C)=O)C2OC(C)=O)C(OC(C)=O)C(OC(C)=O)C1OC(C)=O.[Au+].c1ccc(CN2[CH-]N(Cc3ccccc3)C(c3ccccc3)=C2c2ccccc2)cc1` (stereo not given), the growth is reported as 5.17% (active). With `COc1ccc(/C=C/C(=O)C(CC2CCC2)C(=O)/C=C/c2ccc(OC)c(OC)c2)cc1OC` the growth was -68.8% (active). With `CCCCc1n(Cc2ccc3ccccc3n2)cc[n+]1Cc1ccc2ccccc2c1` the growth was 5.73% (active). In the case of `C#Cc1cccc(Nc2ncnc3ccc(NC(=O)c4ccccc4)cc23)c1`, the growth is reported as 85.4% (inactive). `Cc1ccccc1NC(=O)c1sc2nc(C)c(C(C)O)cc2c1N` (stereo not given) was tested, and the growth was 28.8% (inactive). In the case of `CN(C)c1ccc(-c2ccc3[nH]c(=O)nc(-c4ccc(F)cc4)c3c2)cn1`, the growth is reported as 31.3% (inactive). For `CC(=O)OC[C@]12CC[C@@H](c3cn(Cc4ccc(Cn5cc([C@@H]6CC[C@]7(COC(C)=O)CC[C@]8(C)[C@H](CC[C@@H]9[C@@]%10(C)CC[C@H](OC(C)=O)C(C)(C)[C@@H]%10CC[C@]98C)[C@@H]67)nn5)cc4)nn3)[C@@H]1[C@H]1CC[C@@H]3[C@@]4(C)CC[C@H](OC(C)=O)C(C)(C)[C@@H]4CC[C@@]3(C)[C@]1(C)CC2`, the growth was 103% (inactive). In the case of `CN(C)C1=NCCN1`, the growth is reported as 96.9% (inactive). In the case of `COc1cc(C2=NN(C(C)=O)C(c3cccc(Nc4ccnc5cc(C(F)(F)F)ccc45)c3)C2)cc(OC)c1OC` (stereo not given), the growth is reported as 58.7% (inactive). In the case of `O=[N+]([O-])c1cccc(CN(Cc2cccc([N+](=O)[O-])c2O)c2ccccc2)c1O`, the growth is reported as 85.4% (inactive). For `Cc1ccc(C2=N[C@H]3CCC[C@@H]3N(c3ccccc3)C(C(Cl)Cl)=N2)cc1`, the growth was 112% (inactive). In the case of `O=C(CN1N=C(c2ccc(F)cc2)CCC1=O)Nc1nc2ccccc2s1`, the growth is reported as 16% (inactive). For `CCOC(=O)NC(Cc1ccccc1)c1ccccc1` (stereo not given), the growth was 99.9% (inactive). With `CN1C(=O)c2cc(Cl)nc3c(NC(=O)c4cccc(Cl)c4)c(Cl)c(NC(=O)c4cccc(Cl)c4)c1c23` the growth was -68.4% (active). With `Sc1cccc2cccnc12` the growth was 23.2% (inactive). In the case of `C#C[C@@]1(O)[C@@H](CO)O[C@@H](n2ccc3c(N)ncnc32)[C@@H]1O`, the growth is reported as 3.15% (active). `O=c1[nH]c2ccccc2cc1-c1nc2ccncc2[nH]1` was tested, and the growth was 83.7% (inactive). In the case of `Cc1ccc(C2CC(c3ccc(Nc4nc(NCCO)nc(NCCO)n4)cc3)=NN2c2ccc(Cl)cc2)cc1` (stereo not given), the growth is reported as 36.3% (inactive). With `CCCCn1c(=O)c(/C=C/C(=O)/C=C/c2ccc(OC)cc2)cc2cc(Cl)ccc21` the growth was -13.4% (active). With `Cc1c(C(=O)Nc2nc3ccccc3[nH]2)cnn1-c1ccccn1` the growth was 97.4% (inactive). In the case of `O=C1C(=O)c2c(nc3ccc(C(F)(F)F)cn23)-c2ccccc21`, the growth is reported as -96% (active). With `COc1cc(/C=C/C(=O)/C=C/c2cc3ccc(Cl)cc3[nH]c2=O)ccc1O` the growth was 19.6% (inactive). In the case of `COC(=O)/C=C/c1cc(OC)c2c(c1)[C@@H](C(=O)OC)[C@H](c1ccc(OC)c(OC)c1)O2`, the growth is reported as 25.1% (inactive). In the case of `CCCNc1nc(C)[nH]c(=O)c1S`, the growth is reported as 95% (inactive). With `O=C(Nc1cccc(-c2cccc(F)c2)c1)C1CCN(Cc2cccc3cccnc23)CC1` the growth was 44.4% (inactive). For `CCOC(=O)C(=Cc1c(-c2ccccc2)[nH]c2ccccc12)C(=O)OCC`, the growth was 52.9% (inactive). With `COc1ccc(Sc2[nH]c(C(C)=O)c3ccccc23)cc1` the growth was 76% (inactive). In the case of `Cc1cc(Nc2nc(SCc3ccc(C(=O)Nc4ccc(F)cc4N)cc3)nn3cccc23)n[nH]1`, the growth is reported as 25% (inactive). With `COc1ccc(NC(=O)c2sc3nc(C)c(C(C)=O)cc3c2N)cc1` the growth was 95% (inactive). `COc1cc(C(=O)Nc2cc(OC)c3ccn(C)c3c2)cc2c1C[C@]1(C)CC[C@@H](O)C(C)(C)[C@H]1O2` was tested, and the growth was 16.5% (inactive). With `COc1ccc(Cc2nc(C#N)c(N3CCN(c4ccc(F)cc4)CC3)o2)cc1` the growth was 103% (inactive). With `Cc1c(Cl)cccc1NC(=O)c1sc2nc3c(cc2c1N)CN(Cc1ccccc1)CC3` the growth was 31.9% (inactive). With `C=C(C)[C@@H]1CC[C@]2(C(=O)N=C=S)CC[C@]3(C)[C@H](CC[C@@H]4[C@@]5(C)CCC(=O)C(C)(C)[C@@H]5CC[C@]43C)[C@@H]12` the growth was 23.9% (inactive). With `COc1ccc(-c2nnc(N3CCN(C(=O)CN4CCN(c5ccccc5)CC4)CC3)nc2-c2ccc(OC)cc2)cc1` the growth was 37% (inactive).
